Screening results deposited in PubChem by The Scripps Research Institute Molecular Screening Center.
Hits are enriched below; roughly 1.8% of the tested compounds scored in any of these assays.
PME-1 Maybr inh – inhibitors of human PME-1 in Maybridge library | Q9Y570 | recombinant PME-1, FP-Rh probe fluorescence polarization | inhibition, % at 9 µM | actives 0.5% (n = 16,000) | AID 2291; in the data active = inhibition above about 30%
Target sequence (Q9Y570 whole entry, looked up): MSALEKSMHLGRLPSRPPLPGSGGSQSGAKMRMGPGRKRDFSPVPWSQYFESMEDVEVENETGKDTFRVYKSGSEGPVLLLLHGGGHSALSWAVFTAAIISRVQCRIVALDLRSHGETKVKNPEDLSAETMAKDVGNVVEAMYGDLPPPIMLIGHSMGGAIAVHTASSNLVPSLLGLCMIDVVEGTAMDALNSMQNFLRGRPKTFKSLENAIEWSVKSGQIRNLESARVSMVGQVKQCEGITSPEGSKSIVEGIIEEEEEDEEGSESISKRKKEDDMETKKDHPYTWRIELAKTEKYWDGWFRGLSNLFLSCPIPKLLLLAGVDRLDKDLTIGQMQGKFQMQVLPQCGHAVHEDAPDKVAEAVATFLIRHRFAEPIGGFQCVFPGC
Nox1 inh – inhibitors of human NADPH oxidase 1 (Nox1); HT29 cells, luminol chemiluminescence ROS; Q9Y5S8; actives 0.81% (n = 16,000); AID 1792; inhibition, % at 6.7 µM
NOTCH agonist – agonists of NOTCH signaling; NOTCH signaling luciferase reporter cells, luminescence; activation, % at 2.5 µM; actives 0.4% (n = 15,000); AID 434982; in the data active = activation above about 2.2%
luminol inh ctr – quenches luminol chemiluminescence in Nox1 counter-screen; HRP/luminol/H2O2 chemiluminescence counterscreen; AID 1823; actives 0.4% (n = 16,000); inhibition, % at 6.7 µM; also: reference of the scale not given here
An asterisk follows results filed as active; · = not tested or not shown. Rule as the data show it, unless noted: active = inhibition above about 75%; inactive = the rest.

SMILES	PME-1 Maybr inh	Nox1 inh	NOTCH agonist	luminol inh ctr
Cc1ccc(C(=O)Cc2nnc(-c3ccccc3)[nH]c2=O)cc1	0	-58	-1	-1
O=C1CSc2ccc(C(F)(F)F)cc2N1Cc1c(Cl)cccc1Cl	37*	14	1	-2
CSc1cccc(N/C(=N\S(=O)(=O)c2ccccc2)NN)c1	43*	-50	-1	8
COC(=O)c1cc(/C=N/NC(=O)c2cccc([N+](=O)[O-])c2)cn1C	0	-14	·	2
O=C(Nc1ccc(OC(F)(F)F)cc1)Nc1cc(-c2ccco2)[nH]n1	-13	-54	1	6
COc1ccccc1NC(N)=S	-6	-50	4.8*	1
Cc1nnsc1C(=O)NNc1cc(Cl)ccc1Cl	5	76*	0	25
COC(=O)c1sccc1NC(=S)NCCN1CCNC1=O	5	20	0	99*
CCOC(=O)c1ccc(NC(=O)C(=S)NCc2ccccc2)cc1	-4	-46	1	-1
OC(CN1CCN(Cc2c(F)cccc2Cl)CC1)Cn1ccc2ccccc21 (centres undefined)	6	16	2.7*	-7
COCCCNC(=S)NNC(=S)NCCCOC	2	25	0	3
COc1cc(NC(=O)Nc2ccc(Cl)cc2)c(-n2c(C)ccc2C)cc1OC	74*	-3	-1	4
CCOC(=O)c1sc(Nc2ccccc2)c(-c2nc3ccccc3[nH]2)c1N	31*	18	-1	-3
CC(=O)Nc1onc(C)c1-c1nc(-c2ccc(Cl)cc2Cl)cs1	-37	-29	-1	4
O=C(Oc1cccc2c1C(=O)C=CC2=O)c1ccccc1	34*	41	-1	8
CSc1cccc(NC(=S)NCc2ccc(C#N)cc2)c1	61*	14	0	-4
Cn1nc(-c2ccccc2)c(O)c(N=Nc2ccccc2)c1=O	5	97*	0	-3
Cc1cc(NC(=O)CSc2n[nH]c(=O)n2-c2ccc3c(c2)OCCO3)n(-c2ccccc2)n1	2	-16	2.2*	-3
N#CC(C#N)=Cc1c(-c2ccc(Cl)cc2)[nH]c2ccccc12	-1	-20	-1	-3
Cn1[nH]c(=O)cc1C(=O)N/N=C/c1ccc([N+](=O)[O-])cc1	-1	4	0	-25
CSc1nc(CSc2ccc(Cl)cc2)nc(N)c1C#N	1	-45	-1	0
Cc1cc(C#N)c2c(c1)-c1ccccc1CC2	-1	-22	1	-2
NCCNc1c([N+](=O)[O-])cc(C(F)(F)F)cc1[N+](=O)[O-]	3	-44	0	2
COc1cccc(N2CC(=O)N(/N=C/c3ccc(C)o3)CC2=O)c1	-3	-78	0	3
CSc1nnc(SC2=CC(=O)CC(c3ccccc3)C2)s1 (centres undefined)	9	28	3.3*	-3
SMILES	PME-1 Maybr inh	Nox1 inh	NOTCH agonist	luminol inh ctr
O=[N+]([O-])c1c(Sc2ccccn2)sc(Sc2ccccn2)c1[N+](=O)[O-]	5	9	-1	-1
COc1ccc(-n2c(-c3cccs3)n[nH]c2=S)cc1	-1	12	0	98*
Cc1ccc(S(=O)(=O)NC(=O)Nc2ccc(N(C)C)cc2)cc1	41*	65	1	-23
Cc1ccc(NCN2C(=O)c3ccc([N+](=O)[O-])cc3C2=O)cc1	7	77*	0	-46
N#Cc1c(N)sc2c1CCc1ccccc1-2	15	103*	1	1
Cc1cc(C(=O)NNc2cc(Cl)ccc2Cl)no1	11	81*	-1	10
Cc1c(/C=C(/C#N)S(=O)(=O)c2ccc(Cl)cc2)sc2ccc(Cl)cc12	-13	-26	0	2
O=C(Nc1cccc2[nH]ccc12)C1CCCCC1	5	-13	2.3*	-9
O=C(Nc1cccnc1)c1cc(Cl)sc1Cl	1	-22	-1	2
CNC(=S)NN(C)c1cccc(F)c1C#N	5	7	0	-3
O=C(C1=NNCC1c1ccc2c(c1)OCO2)c1ccc2ccccc2c1 (centres undefined)	5	-5	0	-2
c1ccc2c(c1)Nc1nc3ccccc3nc1O2	-2	-45	-1	2
COCCCNC(=S)NNC(=O)CC#N	6	41	0	98*
C/C(=N\OC(=O)c1ccccc1)c1csc(-c2cc(C)on2)n1	-2	-46	0	3
Cc1cc(-c2noc(C(F)(F)F)n2)cc(-c2noc(C(F)(F)F)n2)c1	4	-21	·	2
O=C1C=CC(=O)N1c1cc(C(F)(F)F)ccc1Cl	0	12	0	-6
Cc1nnsc1-c1nnc(C2CCCCC2)o1	5	-37	3.8*	-10
O=c1cc(-c2cccc([N+](=O)[O-])c2)nc2c(-c3ccccc3)c(C(F)(F)F)[nH]n12	5	-74	0	-1
N#Cc1c(OCC(F)(F)F)ccc(S(=O)(=O)Nc2ccc(C(=O)O)cc2)c1OCC(F)(F)F	2	-2	0	-4
CCC(CO)NC(=S)Nc1ccsc1C(=O)OC (centres undefined)	2	-1	-1	5
CCN(CC)c1ccc(NC(=O)C2CCCCC2)c(N(CC)CC)n1	2	75*	0	5
Cc1noc(C)c1C(=O)NNc1cc(Cl)ccc1Cl	-1	47	0	12
CCOC(=O)c1ccc(NC(=S)NC)cc1	5	-24	2.9*	-2
O=C(Nc1ccc(-c2csnn2)cc1)C1CC1	3	7	0	1
CCOC(=O)c1sc2nc(C)c(N=Nc3ccccc3)c(C)c2c1N	6	9	0	1
SMILES	PME-1 Maybr inh	Nox1 inh	NOTCH agonist	luminol inh ctr
c1ccc2c(c1)Nc1nc3ccccc3nc1N2	1	85*	-1	-1
CS(=O)(=NS(=O)(=O)c1ccc(Cl)cc1)c1ccccc1 (centres undefined)	41*	2	0	12
c1ccc2c(c1)NC(c1ccc3c(c1)OCO3)O2 (centres undefined)	-4	80*	0	8
O=C(NNc1c([N+](=O)[O-])cc(C(F)(F)F)cc1[N+](=O)[O-])c1ccco1	2	89*	-1	0
CNC(=S)NNC(=O)c1c(C)nc2cc(C)ccn12	5	97*	0	24
CCn1c(-c2cccs2)n[nH]c1=S	-3	47	0	100*
COC(=O)c1sccc1NC(=O)CC1C(=O)NCCN1C(=O)c1ccccc1 (centres undefined)	46*	-39	-1	0
Cc1ccc(S(=O)(=O)NC(=O)Oc2ccc(-c3csnn3)cc2)cc1	0	-132	0	103*
CSC(=N)n1nc(SC)nc1N	0	-39	2.8*	-1
CNC(=O)NC(=O)CSc1n[nH]c(-c2ccncc2)n1	2	-17	-1	0
O=C(OCCc1ccccc1/C=C\[N+](=O)[O-])c1ccc(F)cc1	8	24	0	-6
COc1cc(C(=O)NNS(=O)(=O)c2ccc(Cl)cc2)c(-n2c(C)ccc2C)cc1OC	3	-25	0	0
Cc1cccc2c(O)c(N=Nc3ccccc3)c(=O)oc12	19	-30	0	-3
CN(C)CCCNc1sc(-c2ccccn2)c([N+](=O)[O-])c1[N+](=O)[O-]	65*	-9	0	7
Cc1ccc(OS(=O)(=O)c2c(Cl)sc(Cl)c2Br)c([N+](=O)[O-])n1	40*	12	-1	-4
